Assay results from PubChem BioAssay (EPA / NIEHS).
Activity calls are given as the source filed them. How the source made its calls: active means hit-call score of the fitted dose curve at least 0.9, where 1 is the maximum; inactive means score below 0.9.

experiment: APR_HepG2_MicrotubuleCSK_24hr: Apredica 24-hour HepG2 Assay for Microtubule CSK Stabilty (AID 2282909); settings: HepG2 microtubule cytoskeleton imaging, actives raise or lower the signal
Protocol: APR_HepG2_24hr is a cell-based, multiplexed-readout assay that uses HepG2, a human liver cell line, with measurements taken at 24 hours after chemical dosing in a 384-well plate.APR_HepG2_MicrotubuleCSK_24hr is one of 10 assay component(s) measured or calculated from the APR_HepG2_24hr assay. It is designed to make measurements of protein conformation, a form of conformation reporter, as detected with fluorescence intensity signals by HCS Fluorescent Imaging technology.Data from the assay component APR_HepG2_MicrotubuleCSK_24hr was analyzed into 1 assay endpoint. This assay endpoint, APR_HepG2_MicrotubuleCSK_24hr, was analyzed with bidirectional fitting relative to DMSO as the negative control and baseline of activity. Using a type of conformation reporter, measures of protein for gain or loss-of-signal activity can be used to understand the signaling at the cellular-level. Furthermore, this assay endpoint can be referred to as a primary readout, because this assay has produced multiple assay endpoints where this one serves a signaling function. To generalize the intended target to other relatable targets, this assay endpoint is annotated to the cell morphology intended target family, where the subfamily is cell conformation.
Cells were treated with dimethyl sulfoxide (DMSO) as a solvent control at a final concentration of 0.5% v/v or with compounds in DMSO with a resulting final DMSO concentration of 0.5% v/v. Compound treatment was done at concentrations of 0.39, 0.78, 1.56, 3.12, 6.24, 12.5, 25, 50, 100, and 200 uM in duplicate on each plate. Cells were treated with compounds for 1, 24, or 72 hr. Carbonyl […] m-chloro-phenylhydrazone (CCCP) and taxol were used as positive controls for mitochondrial function and cytoskeletal stability, respectively; DMSO served as the negative control for this experiment. Cells were fixed by the direct addition of 50 uL formaldehyde in Hank's Balanced Salt Solution (HBSS) to a final concentration of 3.7%. After incubation in the fixation medium for 30 min at room temperature (293-298 K), cells were rinsed twice with HBSS and treated with cell permeabilization buffer (16 uL of 0.5% Triton X-100) for 10 min at room temperature (293-298 K) before labeling. For mitochondrial membrane potential and mitochondrial measurements, pre-fixed cells were incubated with 50 uL of MitoTracker Red CMXRos (Invitrogen) at a concentration of 250 nM for 30 min before fixation. In the remaining cases, post-fixed cells were labeled by incubation with a multiplexed mixture of primary antibodies in HBSS for 60 min at room temperature (293-298 K) to detect immunoreactivity of c-Jun (1:500), phospho-histone H3 (1:100), phospho-histone H2A.x (1:200), p53 (1:400), alpha-tubulin (1:200) and Hoechst 33342 (2 ug/mL). Cells were labeled for multiplexed imaging on two separate plates: a) Hoechst 33342, MitoTracker Red, phospho-histone H3, and alpha-tubulin, and b) Hoechst 33342, phospho-histone H2A.x, and c-Jun. A final rinse with HBSS (50 uL) was performed before analysis. The primary and secondary antibodies for the proteins were phospho-histone H3 (rabbit anti-phospho-histone H3 and FITC-donkey anti-rabbit IgG), phospho-histone H2A.x (mouse anti-phospho-histone H2A.x and FITC-donkey anti-mouse IgG), c-Jun (rabbit anti-phospho-c-Jun and Cy3-donkey anti-rabbit IgG), p53 (sheep anti-p53 and Cy5-donkey anti-sheep IgG), alpha-tubulin (mouse anti-alpha-tubulin and Cy5-donkey anti-mouse IgG). These antibodies are available as the CellCiphr HepG2 assay kit (Millipore).Digital images of each well were captured using a Cellomics ArrayScan VTI (Thermo Scientific Cellomics) (0.8 NA objective, 0.63x optical coupler, and XF-93 filter set) at 20x magnification. The images were acquired using the autofocus feature of the ArrayScan instrument, which entails the following steps. First, the camera focuses on channel 1 (Hoechst 33342), where nuclei are identified. Second, a Z offset of 1 um is used for capturing mitochondria (MitoTracker Red). […]

Compound	outcome	AC50
O=C(N[C@H]1CN2CCC1CC2)c1ccc2c(c1)OCCO2	inactive	–
COc1ccccc1N	inactive	–
CN(C)C(=S)S	inactive	–
CC(C)(C)c1ccccc1O	inactive	–
CCCCCCCCCCCCc1cccc(S(=O)(=O)O)c1	inactive	–
Clc1cccc(Cl)c1Cl	inactive	–
OCCN(CCO)CCO	inactive	–
Clc1cccc(Cl)c1	inactive	–
O=C(O)C1(c2ccc3c(c2)OC[C@H](Cc2ccc(-c4ccccc4)cc2)[C@H]3O)CCCC1	inactive	–
Oc1cc(Cl)c(Cl)cc1Cl	–	41.8 µM (active)
CC(C)O.CC(C)O.OCCN(CCO)CCO.OCCN(CCO)CCO.[Ti]	inactive	–
N#Cc1cccnc1	inactive	–
Cc1cc(C)cc(C)c1	inactive	–
